# Values without a mark were called inactive. Inconclusive results are not listed. Entries that show only a call come without a potency. Activity calls are given as the source filed them. Unless noted, calls come from the whole dose curve; as a rule, active = well fitted curve in the direction sought with a large enough effect in the repeat runs; inconclusive = weak or mixed curves; inactive = no such curve, though single readings can be large; an effect the other way counts as inactive or inconclusive.
# Key:
# [1] = qHTS assay for small molecules that induce genotoxicity in human embryonic kidney cells expressing luciferase-tagged ATAD5 (AID 651632); note: nearly all actives have a fitted effect of over 15% in size
# Outline: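 A rise in luciferase signal from ATAD5-tagged HEK293T cells marks genetic stress. Cells were exposed to compounds for 16 hr at 37C, 5% CO2, then luciferase was quantified after a 30 min room-temperature incubation with Amplite.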
# [2] = qHTS assay for small molecule agonists of the p53 signaling pathway - cell viability (AID 651633; calls by dose curve;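 note: p53RE-bla HCT reporter cells with a stable beta-lactamase p53 reporter; series mostly up to about 83 µM; nearly all actives have a fitted effect of over 30% in size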)
# Outline: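 p53RE-bla cells, seeded at 4,000 per well and rested 5 h at 37 C/5% CO2, received compounds in DMSO for 16 h at 37 C. CellTiter-Glo was then added, and luminescence was read after 30 min at room temperature to gauge cytotoxicity.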
# [3] = qHTS assay for small molecules that induce genotoxicity in human embryonic kidney cells expressing luciferase-tagged ATAD5 - cell viability (AID 651634; calls by dose curve; note: nearly all actives have a fitted effect of over 25% in size; note: potency is the fitted concentration of half-maximal effect)
# Outline: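 Cytotoxicity counter-readout: after 15.5 hr compound treatment at 37C, live-cell protease activity in ATAD5-luciferase HEK293T cells measured by CellTiter-Fluor fluorescence, 30 min development at 37C.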
# [4] = qHTS assay for small molecule disruptors of the mitochondrial membrane potential - cell viability (AID 720634; calls by dose curve;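 note: human HepG2 liver cancer cells; series mostly up to about 83 µM; nearly all actives have a fitted effect of over 20% in size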)
# Outline: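 Cytotoxicity was quantified from ATP content by CellTiter-Glo luminescence in the same wells as the MMP dye read-out. HepG2 (2,000 cells/well) were plated overnight and exposed to compounds for 1 hr at 37 C.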
# [5] = qHTS assay to test for compound auto fluorescence at 590 nm (red) in HepG2 cells (AID 720674)
# Outline: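 Compound auto-fluorescence is scored relative to Rose Bengal sodium, measured at 540/590 nm in live HepG2 cultures after 1 hr compound contact (37 C, 5% CO2).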
# [6] = qHTS assay to test for compound auto fluorescence at 535 nm (green) in HepG2 cells (AID 720675)
# [7] = qHTS assay to test for compound auto fluorescence at 460 nm (blue) in HEK293 cells (AID 720678)
# Outline: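 Cells were seeded and left to adhere for 4-5 hr at 37C. Compounds were then pin-transferred. After an overnight incubation at 37C under 5% CO2, intrinsic fluorescence at 405/460 nm was measured and referenced to triamterene.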
# [8] = qHTS assay to test for compound auto fluorescence at 590 nm (red) in HEK293 cells (AID 720679)
# Outline: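 Each well held 2,000 HEK293 cells in medium containing 10% dialyzed FBS. Following 4-5 hr attachment at 37C, 23 nL test compound or DMSO was added; plates sat overnight, and red fluorescence (540/590nm) was recorded.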
# [9] = qHTS assay to test for compound auto fluorescence at 535 nm (green) in HEK293 cells (AID 720680)
# [10] = qHTS assay to test for compound auto fluorescence at 460 nm (blue) in HEK293 cell free culture (AID 720681)
# Outline: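 Test compounds were pinned into cell-free culture medium (DMEM with 10% FBS) and fluorescence was read directly at Ex/Em 405/460 nm. Signals were expressed as fluorescence equivalents of triamterene, with DMSO vehicle as control.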
# [11] = qHTS assay to test for compound auto fluorescence at 535 nm (green) in HEK293 cell free culture (AID 720682)
# Outline: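 Cell-free medium (DMEM, 10% FBS) receives compound or DMSO by pintool. Plate read directly at Ex 485/Em 535 nm. Signal converted to fluorescein equivalency.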
# [12] = qHTS assay to test for compound auto fluorescence at 590 nm (red) in HEK293 cell free culture (AID 720683)
# Outline: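 Tox21 10K library compounds were pinned into cell-free DMEM with 10% FBS and fluorescence was read at excitation 540 nm. Activity is expressed as Rose Bengal sodium equivalency.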
# [13] = qHTS assay to test for compound auto fluorescence at 590 nm (red) in HepG2 cell free culture (AID 720684)
# Outline: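 Ex 540 / Em 590 nm read of compound in cell-free MEM (10% FBS). Rose Bengal sodium reference.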
# [14] = qHTS assay to test for compound auto fluorescence at 535 nm (green) in HepG2 cell free culture (AID 720686)
# [15] = qHTS assay to test for compound auto fluorescence at 460 nm (blue) in HepG2 cell free culture (AID 720685)
# Outline: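 Cell-free plates of MEM plus 10% FBS received 23 nL compound or DMSO vehicle; blue-channel (405/460 nm) intensity scored against triamterene as reference fluorophore.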
# [16] = qHTS assay to test for compound auto fluorescence at 460 nm (blue) in HepG2 cells (AID 720687)
# Outline: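 Cells (2,000/well in MEM with 10% FBS) attached overnight at 37 C, then were exposed to compound or DMSO for 1 hr at 37 C, 5% CO2. Fluorescence read at Ex/Em 405/460 nm, expressed as triamterene-equivalent signal.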
# [17] = molecular target: Glucocorticoid receptor (Homo sapiens) (UniProt P04150); experiment: qHTS assay to identify small molecule antagonists of the glucocorticoid receptor (GR) signaling pathway (AID 720692; active = well fitted inhibition curve with a large enough effect in the signal ratio in the repeat runs, not every such curve was filed as active; the % refers to the signal ratio)
# Outline: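 Inhibition of dexamethasone-driven (5 nM final) beta-lactamase expression was measured in GRE-reporter HeLa cells over 18 h at 37C. Fluorescence was read after 2 h with the B/G FRET substrate at room temperature.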
# [18] = molecular target: Glucocorticoid receptor (Homo sapiens) (UniProt P04150); experiment: qHTS assay to identify small molecule agonists of the glucocorticoid receptor (GR) signaling pathway (AID 720691; active = well fitted activation curve with a large enough effect in the signal ratio in the repeat runs, not every such curve was filed as active; the % refers to the signal ratio)
# Outline: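 Agonist-mode qHTS in HeLa cells stably expressing a glucocorticoid-response-element beta-lactamase reporter. Fluorescence intensity read with FRET substrate (2 h, room temperature) after 18 h compound treatment at 37 C.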
# [19] = qHTS assay for small molecule disruptors of the mitochondrial membrane potential (AID 720635)
# Outline: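 HepG2 cells (2,000/well) attached overnight at 37C, then took compound for 1 hr at 37C, 5% CO2. Mito-MPS dye was added for 30 min; fluorescence was read at 490/535 nm (monomers) and 540/590 nm (aggregates).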
# Sequence of Glucocorticoid receptor (Homo sapiens) (P04150 whole entry, looked up): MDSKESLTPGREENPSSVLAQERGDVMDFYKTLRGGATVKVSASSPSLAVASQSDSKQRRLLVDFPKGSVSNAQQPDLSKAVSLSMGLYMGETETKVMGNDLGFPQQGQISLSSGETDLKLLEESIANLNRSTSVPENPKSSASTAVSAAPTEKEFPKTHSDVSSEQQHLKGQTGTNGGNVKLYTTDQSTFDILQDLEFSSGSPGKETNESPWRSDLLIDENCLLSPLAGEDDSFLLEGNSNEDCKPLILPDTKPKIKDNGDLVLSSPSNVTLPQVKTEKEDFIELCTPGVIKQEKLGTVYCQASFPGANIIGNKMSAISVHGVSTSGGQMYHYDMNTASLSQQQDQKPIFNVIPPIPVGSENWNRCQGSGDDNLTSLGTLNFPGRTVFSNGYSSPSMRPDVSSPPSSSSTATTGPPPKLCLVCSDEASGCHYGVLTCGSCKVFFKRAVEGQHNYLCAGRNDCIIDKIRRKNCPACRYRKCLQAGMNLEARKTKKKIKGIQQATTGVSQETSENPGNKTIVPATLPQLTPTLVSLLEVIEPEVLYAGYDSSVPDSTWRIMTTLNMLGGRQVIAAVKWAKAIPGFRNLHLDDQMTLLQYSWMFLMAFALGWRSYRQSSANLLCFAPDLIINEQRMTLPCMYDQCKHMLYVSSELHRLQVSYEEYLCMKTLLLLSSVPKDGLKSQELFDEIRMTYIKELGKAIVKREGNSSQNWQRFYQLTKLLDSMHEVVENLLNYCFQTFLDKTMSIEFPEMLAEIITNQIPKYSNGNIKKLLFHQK
structure (smiles),measurement,setting,value
CN(C1CCCCC1)S(=O)(=O)c1ccccc1N,outcome,[1],inactive
same,outcome,[2],inactive
same,Potency,[3],inactive
same,outcome,[4],inactive
same,outcome,[5],inactive
same,outcome,[6],inactive
same,outcome,[7],inactive
same,outcome,[8],inactive
same,outcome,[9],inactive
same,outcome,[10],inactive
same,outcome,[11],inactive
same,outcome,[12],inactive
same,outcome,[13],inactive
same,outcome,[14],inactive
COc1cc2c(Nc3ccc(Br)cc3F)ncnc2cc1OCC1CCN(C)CC1,outcome,[1],inactive
same,Potency,[3],13.3 µM (active)
same,outcome,[4],inactive
same,outcome,[5],inactive
same,outcome,[6],inactive
same,outcome,[7],inactive
same,outcome,[8],inactive
same,outcome,[9],inactive
same,outcome,[10],inactive
same,outcome,[11],inactive
same,outcome,[12],inactive
same,outcome,[13],inactive
same,outcome,[14],inactive
CC(CC(=O)O)CC(C)(C)C (stereo unspecified),outcome,[1],inactive
same,outcome,[2],inactive
same,Potency,[3],inactive
same,outcome,[4],inactive
same,outcome,[5],inactive
same,outcome,[6],inactive
same,outcome,[7],inactive
same,outcome,[8],inactive
same,outcome,[9],inactive
same,outcome,[10],inactive
same,outcome,[12],inactive
same,outcome,[13],inactive
same,outcome,[15],inactive
same,outcome,[14],inactive
same,outcome,[16],inactive
CC(C)(C)NCCO,outcome,[1],inactive
same,outcome,[2],inactive
same,Potency,[3],inactive
same,outcome,[4],inactive
same,outcome,[5],inactive
same,outcome,[6],inactive
same,outcome,[7],inactive
same,outcome,[8],inactive
same,outcome,[9],inactive
same,outcome,[10],inactive
same,outcome,[12],inactive
same,outcome,[13],inactive
same,outcome,[15],inactive
same,outcome,[14],inactive
same,outcome,[17],inactive
O=S1(=O)CCCC1,outcome,[1],inactive
same,outcome,[2],inactive
same,Potency,[3],inactive
same,outcome,[5],inactive
same,outcome,[6],inactive
same,outcome,[7],inactive
same,outcome,[8],inactive
same,outcome,[9],inactive
same,outcome,[10],inactive
same,outcome,[11],inactive
same,outcome,[12],inactive
same,outcome,[13],inactive
same,outcome,[15],inactive
same,outcome,[14],inactive
CC(C)CCCCCCOC(=O)C1CCCCC1C(=O)OCCCCCCC(C)C (stereo unspecified),outcome,[2],inactive
same,Potency,[3],inactive
same,outcome,[4],inactive
same,outcome,[5],inactive
same,outcome,[6],inactive
same,outcome,[7],inactive
same,outcome,[8],inactive
same,outcome,[9],inactive
same,outcome,[10],inactive
same,outcome,[11],inactive
same,outcome,[12],inactive
same,outcome,[13],inactive
same,outcome,[15],inactive
same,outcome,[14],inactive
same,outcome,[16],inactive
same,outcome,[17],inactive
CCCCCCCC[Si](OCC)(OCC)OCC,outcome,[1],inactive
same,outcome,[4],inactive
same,outcome,[5],inactive
same,outcome,[6],inactive
same,outcome,[7],inactive
same,outcome,[8],inactive
same,outcome,[9],inactive
same,outcome,[10],inactive
same,outcome,[11],inactive
same,outcome,[12],inactive
same,outcome,[13],inactive
same,outcome,[14],inactive
same,outcome,[16],inactive
same,outcome,[17],inactive
C[C@@H]1C[C@H]2[C@@H]3C[C@H](F)C4=CC(=O)C=C[C@]4(C)[C@@]3(F)[C@@H](O)C[C@]2(C)[C@@]1(O)C(=O)CO,outcome,[2],inactive
same,Potency,[3],inactive
same,outcome,[4],inactive
same,"fluorescence, relative to Rose Bengal",[5],-0.458% [at 18.6 µM]
same,"fluorescence, % of fluorescein control",[6],0.0352% [at 18.6 µM]
same,"fluorescence, % of triamterene",[7],-0.0057% [at 18.6 µM]
same,"fluorescence, % of fluorescent control",[8],-0.084% [at 18.6 µM]
same,"fluorescence, % of fluorescein",[9],0.12% [at 18.6 µM]
same,"fluorescence, % of fluorescent control",[10],-0.0209% [at 18.6 µM]
same,activity change,[11],0.0847% [at 18.6 µM]
same,"fluorescence, % of fluorescent control",[12],-0.0134% [at 18.6 µM]
same,"fluorescence, % of Rose Bengal",[13],0.414% [at 18.6 µM]
same,"fluorescence, % of fluorescein control",[14],0.0581% [at 18.6 µM]
same,"fluorescence, % of fluorescent control",[16],-0.0249% [at 18.6 µM]
Nc1cc(Cl)cc(S(=O)(=O)O)c1O,outcome,[1],inactive
same,Potency,[3],inactive
same,outcome,[4],inactive
same,outcome,[5],inactive
same,outcome,[6],inactive
same,outcome,[7],inactive
same,outcome,[8],inactive
same,outcome,[9],inactive
same,outcome,[10],inactive
same,outcome,[11],inactive
same,outcome,[12],inactive
same,outcome,[13],inactive
same,outcome,[15],inactive
same,outcome,[14],inactive
same,outcome,[16],inactive
NC(Cc1c[nH]c2ccccc12)C(=O)O (stereo unspecified),outcome,[2],inactive
same,Potency,[3],inactive
same,outcome,[4],inactive
same,outcome,[5],inactive
same,outcome,[6],inactive
same,outcome,[7],inactive
same,outcome,[8],inactive
same,outcome,[9],inactive
same,outcome,[10],inactive
same,outcome,[11],inactive
same,outcome,[12],inactive
same,outcome,[13],inactive
same,outcome,[15],inactive
same,outcome,[16],inactive
same,outcome,[17],inactive
CCCCC(CC)COC(=O)c1ccccc1 (stereo unspecified),outcome,[1],inactive
same,outcome,[2],inactive
same,Potency,[3],inactive
same,outcome,[5],inactive
same,outcome,[6],inactive
same,outcome,[7],inactive
same,outcome,[8],inactive
same,outcome,[9],inactive
same,outcome,[10],inactive
same,outcome,[11],inactive
same,outcome,[12],inactive
same,outcome,[13],inactive
same,outcome,[15],inactive
same,outcome,[14],inactive
same,outcome,[16],inactive
same,Potency,[18],inactive
same,outcome,[17],inactive
COc1ccc(N=Nc2cc(C)c(N=Nc3ccc(S(=O)(=O)O)cc3)cc2OC)cc1,outcome,[1],inactive
same,Potency,[3],inactive
same,outcome,[4],inactive
same,outcome,[5],inactive
same,outcome,[6],inactive
same,outcome,[7],inactive
same,outcome,[8],inactive
same,outcome,[9],inactive
same,outcome,[10],inactive
same,outcome,[12],inactive
same,outcome,[13],inactive
same,outcome,[15],inactive
same,outcome,[14],inactive
same,outcome,[16],inactive
same,Potency,[18],inactive
same,outcome,[17],inactive
Nc1ccc(/C=C/c2ccc(N)cc2S(=O)(=O)O)c(S(=O)(=O)O)c1,outcome,[2],inactive
same,outcome,[4],inactive
same,Potency,[19],inactive
same,outcome,[5],inactive
same,outcome,[6],inactive
same,outcome,[7],inactive
same,outcome,[8],inactive
same,outcome,[9],inactive
same,outcome,[10],inactive
same,outcome,[11],inactive
same,outcome,[12],inactive
same,outcome,[13],inactive
same,outcome,[15],inactive
same,outcome,[16],inactive
same,Potency,[18],inactive
CCN(CCC#N)c1ccccc1,outcome,[2],inactive
same,Potency,[3],inactive
same,outcome,[4],inactive
same,outcome,[5],inactive
same,outcome,[6],inactive
same,outcome,[7],inactive
same,outcome,[8],inactive
same,outcome,[9],inactive
same,outcome,[10],inactive
same,outcome,[12],inactive
same,outcome,[13],inactive
same,outcome,[15],inactive
same,outcome,[16],inactive
same,outcome,[17],inactive
Cc1c(C(C)C)c(=O)n(-c2ccccc2)n1C,outcome,[1],inactive
same,outcome,[2],inactive
same,Potency,[3],inactive
same,outcome,[4],inactive
same,outcome,[5],inactive
same,outcome,[6],inactive
same,outcome,[7],inactive
same,outcome,[8],inactive
same,outcome,[9],inactive
same,outcome,[10],inactive
same,outcome,[12],inactive
same,outcome,[13],inactive
same,outcome,[15],inactive
same,outcome,[16],inactive

# Reference: PubChem BioAssay (Tox21)
